Assay outcomes: PubChem BioAssay, Broad Institute
Rows were chosen to be rich in hits. Some 2.2% of all compounds tested hit in one or more screens of this group.
PfHsp90 set2: inhibits growth of yeast expressing Plasmodium falciparum Hsp90. S. cerevisiae expressing PfHsp90, BacTiter-Glo ATP, 48 h; yeast lacking PDR1 and PDR3 efflux regulators. inhibition, % at 9.4 µM. 310,000 compounds, 0.32% hits;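 active means every replicate shows inhibition above about 80%, whatever the replicate mean, limit read from the data; inconclusive means mean inhibition reaches the set limit but some replicate falls short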;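 further: 0% = DMSO neutral controls and 100% = 20 µM radicicol positive controls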
Calb FLC: C. albicans growth modulation with fluconazole. C. albicans CaCi-2 (fluconazole-resistant clinical isolate) + fluconazole, Alamar Blue growth, 48 h. growth inhibition, % (no concentration beside the values). 300,000 compounds, 0.57% hits. AID 1979;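 active means growth inhibition above about 58% in most replicates, limit read from the data, passing the limit was not always enough; inconclusive means exactly half the replicates above a set limit; inactive means most replicates below a set limit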;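 further: all wells also contain fluconazole at 8 µg/ml as a sub-toxic cotreatment; 0% = median of DMSO wells and 100% = median of geldanamycin control wells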
Shn3 inh set2: inhibitors of Schnurri-3 3'UTR reporter in osteoblasts | Clone20 osteoblast Shn3 3'UTR firefly luciferase, 24 h | inhibition, % at 12.5 µM | 360,000 compounds, 0.52% hits | AID 588674;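 active means mean inhibition of at least 75% with every replicate also reaching 75%; inconclusive means mean inhibition at least 75% but some replicate below; inactive means mean inhibition below 75%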;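 further: 0% = median of neutral control wells and 100% = pilot-screen positive control compound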
Beta apoptosis: beta cell apoptosis inhibition | INS-1E cytokine-induced death, ATP luminescence, 48 h; percent of positive-control rescue, neutral wells zero | protection from apoptosis, % (test concentration not listed) | 300,000 compounds, 0.8% hits;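 active means Every replicate reaches about 75%, or at least half do and their mean reaches it too, limit read from the data; inconclusive means At least half of replicates reach the limit but their mean does not; inactive means Under half of replicates reach the limit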;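 further: 0% = cytokine-treated negative control wells and 100% = positive control rescue; higher means more ATP so stronger rescue from cytokine killing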
CSC inhib: cancer stem cell inhibition. cancer stem cell-like cells viability, luminescence. AID 2717. inhibition, % at 7.5 µM. 300,000 compounds, 1.1% hits; in the data active means inhibition above about 75%; inconclusive means no clear call, values can overlap the other calls; tested in HMLE shEcad cells
* = called active by the depositor; u = inconclusive; x = not tested or not shown; ! = not active in a repeat.

SMILES	PfHsp90 set2	Calb FLC	Shn3 inh set2	Beta apoptosis	CSC inhib
Cc1sc2ncnc(NCC3COc4ccccc4O3)c2c1C (configuration not stated)	0.6	-0.6	73.9	130.4*	3.5
Cc1onc(-c2ccccc2)c1C(=O)N/N=C(\N)COc1ccc(Cl)cc1	31.9	86.2*	-0.8	10.6	0.6
O=C(Nc1cccc(Cl)c1N1CCCCC1)c1ccc2c(c1)OCCO2	-21.4	0.3	29.7	6.1	u
O=C(NCc1cccc(Cl)c1)C1CCC(=O)N(CCN2CCOCC2)C1 (configuration not stated)	7.9	-0.6	-4.0	-1.3	-6.6
CC(=O)c1nn(-c2cccc(Br)c2)cc1C(=O)c1ccc(C)cc1	x	94.7*	-5.8	1.4	-0.2
COc1cc(-c2nnc(NC(=O)c3ccc(S(=O)(=O)N4CCOCC4)cc3)o2)cc(OC)c1OC	x	90.4*	x	85.8*	18.1
COC(=O)C1CCN(C(=O)CN(C)Cc2ccc(C(C)(C)C)cc2)CC1	8.5	80.1*	3.8	x	0.2
O=C(CNC(=O)c1ccccc1F)OCCOc1cccc(Cl)c1	16.8	-8.3	-1.8	-3.5	x
Cc1ccc(NNC(=O)C(=O)N2CCCCC2)cc1	-0.4	7.0	-16.9	x	112.0*
Cc1ccc(-c2nc(CS(=O)(=O)CC(=O)Nc3cc(F)ccc3F)c(C)o2)cc1	-0.7	-2.2	0.9	4.5	x
Cc1ccccc1CNc1ccc(C(CC(N)=O)NC(=O)c2ccc(Br)cc2)cc1[N+](=O)[O-] (configuration not stated)	-15.8	-8.5	0.4	90.5*	110.5*
CCCCN1C(=O)/C(=C/C=C2\Oc3ccccc3N2CC)SC1=S	99.4*	17.3	12.8	x	x
N=C1/C(=C\c2ccc(SCc3ccccc3)o2)C(=O)N=C2SC=NN12	-14.5	77.8*	-2.1	4.9	4.9
CCCOC(c1ccccc1)(c1ccc(C(F)(F)F)cc1)C(Oc1nc(C)cc(C)n1)C(=O)O (configuration not stated)	-12.4	79.5*	25.9	5.5	4.6
COc1ccc(-c2noc(CNC(=O)CCCN3C(=O)[C@H]4CC=CC[C@H]4C3=O)n2)cc1	-19.7	x	40.6	-0.1	11.5
Cc1c(Nc2cc(Cl)c3nonc3c2[N+](=O)[O-])c(=O)n(-c2ccccc2)n1C	2.1	x	96.3*	x	x
Cc1cc(SCC(=O)N/N=C/c2ccc(O)c(O)c2)nc2ccccc12	-3.9	-12.3	8.4	5.7	47.1
COc1cccc(Nc2nc(-c3ccccc3O)nc3ccccc23)c1	-5.2	1.8	-14.3	7.8	8.2
COc1ccc(-c2nn(-c3ccccc3)cc2/C=N/N2C(=O)CSC2=S)cc1	x	36.2	-13.5	105.9*	108.4*
Cc1ccc(C(NC(=O)C(C)C)c2cc([N+](=O)[O-])c3cccnc3c2O)cc1 (configuration not stated)	67.5	-7.3	53.6	61.2	144.4*
Oc1ccc(N2CCN(C(=S)NCCc3ccccc3)CC2)cc1	-2.4	106.2*	31.3	2.8	1.2
Cc1nc(C(F)(F)F)c(C(=O)N/N=C(\N)c2ccccn2)s1	-0.1	0.8	52.7	77.0*	10.0
Cc1ccc(N2C(=O)/C(=C/c3cccnc3)SC2=S)cc1	-21.5	-0.8	14.8	-0.6	5.5
Cc1ccc(C)c(S(=O)(=O)NCc2ccncc2)c1	-1.0	u	50.5	8.9	10.2
Cc1ccc(S(C)(=O)=NS(=O)(=O)c2cccc3nsnc23)cc1 (configuration not stated)	-4.9	8.5	4.3	0.7	-9.9
SMILES	PfHsp90 set2	Calb FLC	Shn3 inh set2	Beta apoptosis	CSC inhib
Cc1ccc(NC(=O)c2cc(-c3ccccc3)nn2-c2ccccc2)cc1	10.8	24.5	11.3	2.3	87.9*
CCC(Oc1ccccc1)C(=O)NCCCN1CCOCC1 (configuration not stated)	-1.6	-14.7	3.2	-5.2	-3.3
COc1ccc(-n2c(Cc3cccn3C)nnc2SCC(=O)Nc2cccc(Cl)c2)cc1	-25.6	3.9	11.4	-10.8	117.1*
O=C(OCc1ccccc1)c1ccc(NCc2cc(O)ccc2O)cc1	107.7*	x	98.5*	x	x
O=C1[C@@H]2[C@H](C(=O)N1CC(O)COCc1ccccc1)C1C=C[C@H]2C1 (some centres not stated)	-20.4	x	4.4	x	x
COc1cc(/C=C(/C#N)c2nc3ccccc3[nH]2)ccc1OCC(=O)Nc1ccccc1C(C)C	-2.0	10.0	-2.0	61.8	99.8*
O=C(Cn1c2ccc(F)cc2c2nc3n(c(=O)c21)CCS3)N1CCCC1	1.0	89.2*	1.7	3.6	-8.9
Cc1[nH]nc(-c2ccc(O)c(C)c2O)c1-c1cnn(-c2ccccc2)c1	12.6	106.0*	22.6	-3.5	10.5
CCCCC(=O)N1C/C=C\C(c2ccc(OC)cc2)N(Cc2ccc(F)cc2)C(=O)[C@H]1Cc1ccccc1 (some centres not stated)	-15.8	9.3	24.8	98.9*	36.5
COc1ccc2nc3cc(Cl)ccc3c(Nc3cc(C(C)C)c(O)cc3C)c2c1	6.3	18.9	17.4	113.8*	103.3*
Nc1nc(N)c2cc(S(=O)(=O)c3ccc4ccccc4c3)ccc2n1	x	x	85.1*	x	x
CN(C)S(=O)(=O)c1cccc(NC(=O)CSc2cccc3cccnc23)c1	-0.4	0.9	12.6	x	84.1*
CCC1CCCCN1C(=O)c1cc(COc2ccc(-n3cncn3)cc2)on1 (configuration not stated)	28.1	1.5	72.9	103.7*	-13.0
CC(=O)c1cnn(-c2ccc(Cl)cc2)c1C	4.1	9.8	-2.3	3.2	-16.5
O=C(Cn1ccc(NC(=O)OCc2ccccc2)nc1=O)NCc1nc2ccccc2[nH]1	24.4	x	2.0	-1.9	-3.3
Nc1c(C(=O)Nc2ccc3c(c2)OCCO3)nnn1Cc1ccccc1Cl	83.4*	3.9	-63.0	92.7*	5.9
Cc1cccc(N2CC(O)(c3cccs3)[N+]3=C2CCCC3)c1C (configuration not stated)	1.8	-22.7	90.0*	1.9	31.6
O=C(NC(=S)NCc1ccccc1)C1CC1	-13.7	-2.4	-0.9	5.1	-10.8
O=C(OCN1C(=O)c2ccccc2C1=O)C1CCCCC1	0.8	0.1	7.6	-0.2	-4.5
O=C(NCCCN1CCOCC1)C(c1ccccc1)c1ccccc1	4.9	-1.8	15.1	-3.2	-16.1
CCN(CC)CCCN=Cc1c(O)n(-c2c(C)cccc2C)c(=O)c2ccccc12	x	15.7	-10.8	-0.2	3.9
COc1ccc(-c2nn(-c3ccccc3)cc2C(=O)OCC(=O)c2ccc(C)c([N+](=O)[O-])c2)cc1	-0.3	2.5	1.5	101.0*	39.4
COc1cc(OC)c(C=O)c(OC(=O)N2CCOCC2)c1	12.6	10.2	-10.0	-11.5	128.2*
O=C1c2ccccc2C(=O)N1c1ccc(Cl)cc1	x	u	x	-4.4	-3.6
CCCC(=O)Nc1nnc([C@H]2C[C@H](O)[C@@H](CO)O2)s1	x	x	20.2	x	x
Cc1ccccc1C(=O)NNC(=O)C(=O)N1CCCCC1	-15.5	5.3	-7.7	-5.3	-8.6
Cc1ccc(S(=O)(=O)Nc2ccc3ccccc3c2[N+](=O)[O-])cc1	115.4*	x	-4.8	x	x
CCc1ccc(Nc2n[n+](-c3ccccc3)c(-c3c(Cl)cccc3Cl)s2)cc1	-2.7	19.5	91.8*	107.6*	108.8*
O=C(C1CN(C(=O)c2cc3ccccc3o2)c2ccccc2O1)N1CCCCC1 (configuration not stated)	x	x	0.8	x	x
